# Experimental data published in PubChem BioAssay AID602449 (Sanford-Burnham Center for Chemical Genomics, 2012).
# In all, about 360,000 compounds went through this assay and about 5,000 (1.4%) were called active. This is one part of a sample in which actives are shown more often than they occur.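 How the source made its calls: active means inhibition of 50% or more, scaled per plate between neutral and stimulator controls; inactive means the rest.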
# Assay: mitochondrial permeability transition pore inhibitors, primary screen, biochemical, isolated mouse mitochondria, absorbance (AID 602449);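 further: 0% = DMSO wells given calcium and 100% = 1 mM EGTA wells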
# Settings: Ca2+ swelling absorbance, 30 min, at 10 µM, active compounds read high
row,SMILES,inhibition
1,Cc1nc2nc(SCC(=O)c3ccccc3)[nH]c2cc1Br,9.9% (inactive)
2,CC1(C)CCSC(/C=C/c2ccccc2)=N1,1.3% (inactive)
3,CC(C)(C)c1ccc(CCC2OCC(CN3CCOCC3)O2)cc1 (configuration not stated),3.3% (inactive)
4,COCCNC(=S)N1CCC(NC(=O)C23CC4CC(CC(C4)C2)C3)CC1,-2.3% (inactive)
5,CCn1cc(CN2CCC(C(=O)Nc3cccc(-c4cccc(Cl)c4)c3)CC2)cn1,-0.3% (inactive)
6,CCc1c(C)sc(NC(=O)c2cccs2)c1C(N)=O,-0.6% (inactive)
7,Cc1ccc(CS(=O)(=O)CCC(=O)NC2CC2)cc1,-1.1% (inactive)
8,COc1ccc(NC(=O)C(=O)NCC(c2ccco2)N2CCc3ccccc3C2)cc1 (configuration not stated),0.5% (inactive)
9,C=C(C)Cn1c(N2CCN(CC)CC2)nc2c1c(=O)[nH]c(=O)n2C,-0.4% (inactive)
10,COc1ccc(NC(=O)Nc2ccc3nsnc3c2)cc1,87.9% (active)
11,Cc1ccc(C(=O)N/C(=C/c2cccnc2)C(=O)O)cc1,0.9% (inactive)
12,Cc1ccc(CC(=O)Nc2ccc(OC(F)F)c(Cl)c2)cc1C,60% (active)
13,CC(=O)Oc1ccc(OC(C)=O)c2c1C1C=CC2CC1,-0.2% (inactive)
14,C/C(=N/NC(=O)C1COc2ccccc2O1)c1ccco1 (configuration not stated),0.4% (inactive)
15,COc1ccc(NS(=O)(=O)c2cc(NC(=O)CC(=O)c3ccc([N+](=O)[O-])cc3)ccc2C)cc1,73% (active)
16,Cc1cc(C)n(CCNS(=O)(=O)c2ccc(Cl)cc2)n1,0% (inactive)
17,CC1CCN(c2ccc(-c3ccc(NC(=O)c4ccco4)cc3)nn2)CC1,0.3% (inactive)
18,Cn1nnnc1SCC(=O)Nc1cccc(S(=O)(=O)N2CCCCC2)c1,-0.1% (inactive)
19,C#CCCCc1nc2ccccc2c(=O)n1N,5.8% (inactive)
20,CCc1ccc(Nc2n[n+](-c3ccccc3)c(-c3cccc(Cl)c3Cl)s2)cc1,57.1% (active)
21,C=C(C)c1cccc(C(C)(C)NC(=O)NCCN(CC)CC)c1,1.1% (inactive)
22,Cc1nc2c(OCc3ccc(Cl)cc3)cccn2c1N(C)Cc1cccs1,79.6% (active)
23,O=C(Nc1nc2ccc([N+](=O)[O-])cc2s1)c1ccc(S(=O)(=O)N2CCCc3ccccc32)cc1,78.1% (active)

row,SMILES,inhibition
1,COC(=O)[C@]12CCCCC=C1N(Cc1ccccc1)C(=O)[C@H](CC(=O)NCc1ccc(C)o1)C2,-0.1% (inactive)
2,C=CCC1(CC=C)CCCN1C(=O)c1cc(COc2ccc(-n3cncn3)cc2)on1,105% (active)
3,Cc1noc(C)c1S(=O)(=O)Nc1ccc(C(=O)N2CCN(c3ccc(F)cc3)CC2)cc1,-2% (inactive)
4,O=S(=O)(Nc1ccc(O)c2ccccc12)c1ccc(OC(F)(F)F)cc1,34.9% (inactive)
5,C=CCN(N=Nc1cccc([N+](=O)[O-])c1)c1cccc([N+](=O)[O-])c1,2.6% (inactive)
6,O=C(c1ccc(-c2ccccc2)cc1)C1CCCN(C(=O)c2cncs2)C1 (configuration not stated),-1.8% (inactive)
7,CC(CNc1ccc([N+](=O)[O-])cc1)NC(=O)c1ccccc1Br (configuration not stated),0% (inactive)
8,CC(=O)N1CCC(C(=O)Nc2nc(-c3ccccc3)ns2)CC1,-2% (inactive)
9,COc1ccc(CCNC(=O)COC(=O)Cc2cc(OC)c(OC)c(OC)c2)cc1,0% (inactive)
10,COCCNC(=O)CSc1nc2sccc2c(=O)n1-c1ccccc1,0% (inactive)
11,CC1=C(C(=O)N2CCOCC2)CC(CC(=O)NCc2cccc3ccccc23)C(=O)N1CCC1=CCCCC1 (configuration not stated),-2.5% (inactive)
12,CCCOC(=O)CC1C(=O)NCCN1Cc1ccc(F)cc1 (configuration not stated),0.6% (inactive)
13,COC(=O)c1ccc(C(=O)NC2CC(C)(C)Cc3c2cnn3-c2ccc(F)cc2)nc1 (configuration not stated),-1.7% (inactive)
14,O=C(NCc1cn2ccsc2n1)Nc1cccc(Cl)c1,-1.5% (inactive)
15,Cc1cc(C(=O)NCCc2ccc(Cl)cc2)n(-c2ccccc2)n1,1% (inactive)
16,Fc1cccc2ncnc(OCc3ccccc3)c12,0.3% (inactive)
17,O=C(Cn1nc(Cc2cccnc2)c2ccccc2c1=O)NCC1COc2ccccc2O1 (configuration not stated),-1.9% (inactive)
18,Cc1cc(C)cc(NS(=O)(=O)c2ccc(Oc3ncc(C(F)(F)F)cc3Cl)cc2)c1,50.8% (active)
19,Fc1ccc(COc2cccc(-c3n[nH]c(=S)o3)c2)cc1,8.5% (inactive)
20,O=C(Nc1ccccc1F)C1C2C=CC3(O2)C1C(=O)N(c1cccnc1)C3C(=O)NC1CCCCC1 (configuration not stated),1.6% (inactive)
21,O=C(Nc1cccc(F)c1)NC1CCCCCCC1,46.7% (inactive)
22,Cc1ccccc1OCCOc1ccc([N+](=O)[O-])cc1/C=N/n1cnnc1,3.3% (inactive)
23,CN/C(=C\[N+](=O)[O-])NCCSCc1csc(CN(C)C)n1,-1.8% (inactive)

row,SMILES,inhibition
1,Cc1ccc(Sc2ccc(NC(=O)c3ccc(F)cc3)cc2C#N)cc1,72.3% (active)
2,CCC(c1nnc(SCC(=O)NNC(=O)c2ccccc2)n1Cc1ccccc1)N(C)C (configuration not stated),1.2% (inactive)
3,CCc1cc(=O)oc2cc(C)cc(OC(C)C(=O)O)c12 (configuration not stated),1.3% (inactive)
4,COc1ccc(N2CCN(C(=O)[C@@H](NC(=O)c3cc(OC)cc(OC)c3)C(C)C)CC2)cc1,0.3% (inactive)
5,c1ccc(-c2cc3c(NCC4COc5ccccc5O4)ncnc3s2)cc1 (configuration not stated),91.4% (active)
6,Fc1cccc(Cc2c(-c3cccc(Cl)c3)nc3ccc(Br)cn23)c1,2.5% (inactive)
7,COc1ccc(CCNc2cc(N3CCN(C(=O)c4ccccc4OC)CC3)ccc2[N+](=O)[O-])cc1OC,55.3% (active)
8,Clc1ccc(C2=CSC3=Nc4cccc5cccc(c45)N23)cc1,6.8% (inactive)
9,O=C(NNC1=C(C(=O)C(F)(F)F)CCC1)c1ccncc1,0.3% (inactive)
10,S=C(Nc1ccc(Br)cc1)NC1CCN(Cc2ccccc2)CC1,3.1% (inactive)
11,FC(F)(F)c1cccc(NC(=S)Nc2cccc(Cl)c2)c1,97.6% (active)
12,CCOC(=O)N1CCN(C(=O)C2CCCN(c3ncnc4c3sc3cccc(F)c34)C2)CC1 (configuration not stated),20.7% (inactive)
13,CC1Sc2ccc(C(=O)NCc3ccccc3Cl)cc2NC1=O (configuration not stated),-1% (inactive)
14,CC1CCCCC1NCC(=O)Nc1ccccc1C(=O)Nc1ccccc1 (configuration not stated),1.8% (inactive)
15,O=c1c2ccccc2nc2n1C(CSCc1ccccc1)CS2 (configuration not stated),52.1% (active)
16,Cc1cc(F)ccc1NC(=S)NCCc1ccccc1,0% (inactive)
17,CCCCCOc1ccc(CSC2=NCCN2)cc1[N+](=O)[O-],-1.4% (inactive)
18,CCOC(=O)N1CCN(C(=O)c2nn(-c3ccc(C)cc3)c(=O)c3c2c2ccccc2n3C)CC1,11.3% (inactive)
19,Cc1c(Cl)c([N+](=O)[O-])nn1CC(=O)NCC1CCCO1 (configuration not stated),-1.6% (inactive)
20,COc1cccc(NC(=O)CN(C)C(=O)CSC(=S)N2CCCC2)c1,-0.1% (inactive)
21,O=S(=O)(NC(=S)Nc1ccccc1)c1ccc(F)cc1,-0.7% (inactive)
22,CCc1ccc(NC(=O)N[C@H](C(=O)O)C(C)CC)cc1 (some centres not stated),-1.3% (inactive)
23,Cc1cc2ncn(CCCCOc3ccccc3)c2cc1C,77.9% (active)

row,SMILES,inhibition
1,COc1cc(CNCc2cccs2)cc(Br)c1OC,-0.5% (inactive)
2,O=C(NC1CCCC1)C1c2ccccc2OCC(=O)N1CC(F)(F)F (configuration not stated),-0.2% (inactive)
3,COc1ccc(NC(=O)CN(C)C(=O)Cc2coc3cc(C)c(C)cc23)cc1,-0.3% (inactive)
4,COC(=O)CNC(c1ccccc1Cl)c1cc(Br)ccc1NC(=O)CCN1CCOCC1 (configuration not stated),-1% (inactive)
5,O=C(Cn1nc(CNc2ccc(Cl)cc2)[n+]2c1CCCCC2)c1ccc(Cl)cc1,29.5% (inactive)
6,CC1CCC(N2CC(=O)N(Cc3ccc4c(c3)OCO4)C(c3ccc(F)cc3)C2=O)CC1 (configuration not stated),-0.9% (inactive)
7,CCOc1ncccc1C(=O)N(CC)CC(=O)Nc1ccc(NC(C)=O)cc1,-0.1% (inactive)
8,OCCC1CN(Cc2ccc3nsnc3c2)CCN1C1CCCC1 (configuration not stated),2.1% (inactive)
9,CCc1noc(C)c1C(=O)Oc1ccc(N(C)S(=O)(=O)c2ccc(C)c(C)c2)cc1,0.2% (inactive)
10,COc1cc(C(=O)NCc2cc3cc(Cl)ccc3n2C)cc(OC)c1OC,0.7% (inactive)
11,COc1cccc(N(C(=O)c2snc(C(N)=O)c2N)C(C(=O)NCC2CCCO2)c2c[nH]c3ccccc23)c1 (configuration not stated),-1.8% (inactive)
12,CCc1ccc(NC(=O)Nc2ccncc2)cc1,63.6% (active)
13,CCN(CC)S(=O)(=O)c1ccc(N(C)Cc2ccc(C(F)(F)F)cc2)nc1,94% (active)
14,O=C1CS(=O)CN1c1ccc(Oc2ccccc2)cc1 (configuration not stated),1.6% (inactive)
15,Cc1nnc(SC(C(=O)c2ccccc2)c2ccccc2)[nH]c1=O (configuration not stated),1.4% (inactive)
16,Cc1ccc(C)c(N2CCN(C(=O)Cn3ncn4cccc4c3=O)CC2)c1,0.1% (inactive)
17,C/C(=N\NC(=S)NCc1ccccc1)c1ccc(Cl)cc1,3.5% (inactive)
18,COCCCNC(=O)C1CCN(c2ccc(N3CCOCC3)nn2)CC1,0.3% (inactive)
19,COc1ccc(C(=O)O)cc1S(=O)(=O)NC1CCN(Cc2ccccc2)CC1,-1% (inactive)
20,O=C(Nc1nc2ccc([N+](=O)[O-])cc2s1)c1ccncc1,68.5% (active)
21,COc1ccc(C(=O)CSc2n[nH]c(N)n2)cc1,-1% (inactive)
22,CCc1cc2c(NC3CCCC3)ncnc2s1,87.6% (active)
23,CC(NC(=O)COC(=O)c1ccc2ccccc2n1)c1ccccc1 (configuration not stated),-0.2% (inactive)
